Reference: PubChem BioAssay (NCI)
Several values for one entry are separate records, joined by “and”; a condition that tells them apart may be missing. Equal entries are not always repeated. About 83,000 compounds went through this panel and 20% of them were active in at least one assay; those are over-represented in the sample as a whole.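 96-well plates, one dose, 48 hours. Percent growth reported; active if below 10.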 A number with no mark means an inactive call. Activity calls are given as the source filed them.

Tested on: OVCAR-8 ovarian
Experiment: NCI-60 one-dose screen, 48 h (100 = growth as untreated, 0 = no growth, -100 = all killed)
Conditions: 10 µM unless noted
Procedure: Growth inhibition of the OVCAR-8 human tumor cell line is measured as a screen for anti-cancer activity. Cells are grown in 96 well plates and exposed to the test compound for 48 hours. Compounds are tested at a single concentration, which is 10^-5 M for most compounds. The reported endpoint is percent growth (GI% or GIPRCNT), where numbers from 0 - 100% represent growth inhibition, and numbers from -100% - 0 represent cell death. For example, a value of 40 represents 60% growth inhibition. A value of 0 means no net growth occurred over the course of the experiment. A value of -40 indicates 40% of cells at the beginning of the experiment died by the end of the experiment. A value of -100 means all cells are dead at the end of the experiment.
NCI-60 Human Tumor Cell Lines Screen was performed using the standard one-dose NCI protocol, which is described in more detail at https://dtp.cancer.gov/discovery_development/nci-60/default.htm.
Compounds with GIPRCNT values below 10 were considered active. Activity score was based on GIPRCNT using the following formula: […]
Score is 0 for GIPRCNT values of 100 or above, 50 for GIPRCNT values of 0, and 100 for GIPRCNT values of -100.

Row | SMILES | growth
1 | N#CC(N)c1ccccc1 (stereo not given) | 106%
2 | N#CCc1ccc(CC#N)cc1 | 104%
3 | CCCC(C)SP(=S)(SC(C)CCC)SC(C)CCC (stereo not given) | 107%
4 | CCCCOC(N)=O | 98%
5 | Cc1c(C)c(N)c(C)c(C)c1N | 83.8%
6 | C/C(=N/OC(=O)N(C)C)c1ccc(Cl)c(Cl)c1 | 104%
7 | O=C(NC1=NCC[Se]1)c1ccccc1O | 47.4%
8 | CC(=O)OC1CC2(O)C(CCC3(C)C(c4ccc(=O)oc4)CCC32O)C2(C)CCC(OC3OC(CO)C(O)C(O)C3O)C=C12 (stereo not given) | -55.6% (active)
9 | CC[C@H](C)[C@H](NC(=O)c1cnccn1)C(=O)N(C)[C@H](C[C@@H](OC(C)=O)c1nc(C(=O)N[C@@H](Cc2ccccc2)C[C@H](C)C(=O)OC)cs1)C(C)C | 15.2%
10 | CC[C@H](C)[C@H](NC(=O)[C@H]1CCCCN1C)C(=O)N(C)[C@H](C[C@@H](OC(C)=O)c1nc(C(=O)N[C@@H](Cc2ccccc2)C[C@H](C)C(=O)O)cs1)C(C)C | 21%
11 | C[C@]12CCC3[C@@H](C[C@@H]4SC(Nc5ccccc5)=N[C@@]45CC(=O)CC[C@]35C)[C@@H]1CCC2=O (stereo not given in full) | -5.35% (active)
12 | C=CC1CN2CCC1CC2C(O)c1ccnc2ccccc12 (stereo not given) | 127%
13 | CN1C2CCC1[C@@H](COC(=O)c1ccccc1)[C@@H](O)C2 (stereo not given in full) | 103%
14 | O=[N+]([O-])c1ccc(OCc2ccc(S(=O)(=O)F)c(Cl)c2)c(Cl)c1 | 105%
15 | C[C@]12CCC(=O)C[C@@H]1CC[C@@H]1[C@@H]2CC[C@]2(C)[C@@H](OC(=O)N(CCCl)N=O)CC[C@@H]12 | 27.8%
16 | CCC(=O)C(CC(C)[N+](C)(C)C)(c1ccccc1)c1ccccc1 (stereo not given) | 99.8%
17 | NC(N)=NC(N)=Nc1ccc(Cl)cc1 | 121%
18 | Cc1ccc(NC2=N[C@]34CC(=O)CC[C@]3(C)[C@H]3CC[C@]5(C)C(=O)CC[C@H]5[C@@H]3C[C@@H]4S2)c(C)c1 | 31.7%
19 | CC(C)c1cccc(C(C)C)c1O | 102%
20 | C(=NC1CCCCC1)=NC1CCCCC1 | 124% and 77.4%

Row | SMILES | growth
21 | COC12CC3C4=CCOC5CC(=O)N6c7ccccc7C1(CCN2C4)C6C53 (stereo not given) | 91.8%
22 | Cc1ccc(S(=O)(=O)n2cc([C@@]3(O)C[C@H](CSC#N)OC3=O)c3ccccc32)cc1 | 83.2%
23 | ClCc1ccc(Cl)c(Cl)c1 | 104%
24 | O=C1C=C(N2CC2)c2ccccc2C1=O | 73.2%
25 | O=P(O)(Nc1ccccc1)Nc1ccccc1 | 103%
26 | COc1cc2c(cc1OC)[C@@H]1C(=O)c3ccc4c(c3O[C@@H]1CO2)C[C@H](C(C)C)O4 | 54.7%
27 | ClC1OC(Cl)(Cl)C(Cl)(Cl)OC1(Cl)Cl (stereo not given) | 101%
28 | CC/C(=C(\c1ccc(OCCN2CCOCC2)cc1)c1ccc(OC(=O)Cc2ccccc2)cc1)c1ccc(Cl)cc1 | 107%
29 | C[N+]1(CC#CC[N+]2(C)CCCC2)CCCC1 | 111%
30 | C[C@]12CCc3nc(-c4ccc(O)c(O)c4)sc3C1=CC[C@@H]1[C@@H]2CC[C@]2(C)C(=O)CC[C@@H]12 | 29.9%
31 | CC1(C)N=C(N)N=C(N)N1c1ccc(CCC(=O)Nc2ccc(S(=O)(=O)F)cc2)cc1 | 36.7%
32 | CCCC1CCCCC12C(=O)NC(=O)NC2=O (stereo not given) | 107% and 103%
33 | O=C(NCCCN1CC1)Nc1cccc2ccccc12 | 80.1% and 79.3%
34 | CCCCOCCOP(=O)(OCCOCCCC)OCCOCCCC | 107%
35 | COc1ccc(N)cc1OC | 115%
36 | CC/C(Cc1ccccc1)=C(\c1ccc(OCCN2CCCC2)cc1)c1ccc(OC(=O)NCc2ccccc2)cc1 | 62.2%
37 | Cc1cc(N(CCCl)CCCl)ccc1/C=N\NC(=O)c1cccnc1 | 88.4% and 80.2%
38 | Oc1ccc(O)c(Cl)c1 | 90.4% and 102%
39 | O=P1(N(CCCl)CCCl)NCCCO1 (stereo not given) | 102%
40 | O=c1[nH]c(=O)n(Cl)c(=O)n1Cl | 103% and 108%
